Results on five sequences are retold here after PMC11006913.

What all share (test): PBM; 200 nM protein, PBS
Common to all, as to conditions: dsDNA, one strand shown

In experiment [1] the target is HOXA4 (Homo sapiens, UniProt Q00056 201-287, W262R).
Experiment [2] has as its target HOXC10 (Homo sapiens, UniProt Q9NYD6 254-340).
Experiment [3] addresses HOXA4 (Homo sapiens, UniProt Q00056 201-287, R217L).
Experiment [4] has as its target HOXA4 (Homo sapiens, UniProt Q00056 201-287).
Experiment [5] deals with HOXC10 (Homo sapiens, UniProt Q9NYD6 254-340, K271E).
HOXC10 (Homo sapiens, UniProt Q9NYD6 254-340, K271E), sequence (Q9NYD6 254-340 K271E): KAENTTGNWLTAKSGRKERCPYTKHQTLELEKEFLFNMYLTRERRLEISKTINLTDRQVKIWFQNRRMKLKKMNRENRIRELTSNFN
Experiment [6] concerns the target HOXA4 (Homo sapiens, UniProt Q00056 201-287, W262F).
Experiment [7] addresses HOXB6 (Homo sapiens, UniProt P17509 132-218, K202E).
The target in experiment [8] is T1, NKX2-6 (Homo sapiens, UniProt A6NCS4 118-204).
T1 sequence: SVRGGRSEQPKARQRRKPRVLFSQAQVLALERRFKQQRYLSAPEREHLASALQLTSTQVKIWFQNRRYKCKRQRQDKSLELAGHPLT

The target of experiment [9] is T2, NKX2-6 (Homo sapiens, UniProt A6NCS4 118-204, F151L).
T2 sequence: T1 sequence with F34L

The target of experiment [10] is HOXB6 (Homo sapiens, UniProt P17509 132-218).
HOXB6 (Homo sapiens, UniProt P17509 132-218), sequence (P17509 132-218): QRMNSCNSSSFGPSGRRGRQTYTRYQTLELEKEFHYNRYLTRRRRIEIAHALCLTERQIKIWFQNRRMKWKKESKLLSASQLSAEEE
Experiment [11] has as its target HOXC9 (Homo sapiens, UniProt P31274 178-260, K195R).
The target in experiment [12] is ALX4 (Homo sapiens, UniProt Q9H161 200-286).
ALX4 (Homo sapiens, UniProt Q9H161 200-286), sequence (Q9H161 200-286): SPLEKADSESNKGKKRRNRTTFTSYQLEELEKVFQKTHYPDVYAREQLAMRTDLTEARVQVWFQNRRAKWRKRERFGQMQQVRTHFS
Experiment [13] deals with ALX4 (Homo sapiens, UniProt Q9H161 200-286, Q225E).
ALX4 (Homo sapiens, UniProt Q9H161 200-286, Q225E), sequence (Q9H161 200-286 Q225E): as the sequence (Q9H161 200-286) above, with Q26E counted along it
The target of experiment [14] is HOXC9 (Homo sapiens, UniProt P31274 178-260).
HOXC9 (Homo sapiens, UniProt P31274 178-260), sequence (P31274 178-260): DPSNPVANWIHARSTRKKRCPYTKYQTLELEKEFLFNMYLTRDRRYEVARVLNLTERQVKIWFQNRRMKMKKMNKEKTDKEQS
Experiment [15] has as its target HOXC9 (Homo sapiens, UniProt P31274 178-260, R193K).
Experiment [16] has as its target HOXC9 (Homo sapiens, UniProt P31274 178-260, R222W).
For experiment [17], the target named is T3, PAX4 (Homo sapiens, UniProt O43316 9-242, R200K).
T3 sequence: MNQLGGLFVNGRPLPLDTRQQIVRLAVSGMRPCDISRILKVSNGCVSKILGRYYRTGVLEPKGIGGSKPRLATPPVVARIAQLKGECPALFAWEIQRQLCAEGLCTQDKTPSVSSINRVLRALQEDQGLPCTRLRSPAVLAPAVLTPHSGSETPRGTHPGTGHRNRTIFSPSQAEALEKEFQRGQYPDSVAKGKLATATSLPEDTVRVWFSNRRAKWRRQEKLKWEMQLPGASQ

The target of experiment [18] is T4, PAX4 (Homo sapiens, UniProt O43316 9-242).
T4 sequence: T3 sequence with K192R

Experiment [19] deals with T5, PAX4 (Homo sapiens, UniProt O43316 9-242, R200Q).
T5 sequence: T3 sequence with K192Q

Experiment [20] concerns the target T6, PAX4 (Homo sapiens, UniProt O43316 9-242, F177V).
T6 sequence: T3 sequence with F169V, K192R

In experiment [21] the target is T7, PAX4 (Homo sapiens, UniProt O43316 9-242, F177Y).
T7 sequence: T3 sequence with F169Y, K192R

In experiment [22] the target is T8, PAX4 (Homo sapiens, UniProt O43316 9-242, R227W).
T8 sequence: T3 sequence with K192R, R219W

For experiment [23], the target named is PRRX1 (Homo sapiens, UniProt P54821 80-166, F113S).
PRRX1 (Homo sapiens, UniProt P54821 80-166, F113S), sequence (P54821 80-166 F113S): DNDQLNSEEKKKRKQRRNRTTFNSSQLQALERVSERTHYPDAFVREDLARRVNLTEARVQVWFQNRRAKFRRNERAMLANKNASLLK
Experiment [24] has as its target HOXA2 (Homo sapiens, UniProt O43364 129-215, R185T).
Experiment [25] has as its target MSX2 (Homo sapiens, UniProt P35548 130-214, R199I).
Experiment [26] has as its target HOXA2 (Homo sapiens, UniProt O43364 129-215, R185K).
In experiment [27] the target is MSX2 (Homo sapiens, UniProt P35548 130-214).
MSX2 (Homo sapiens, UniProt P35548 130-214), sequence (P35548 130-214): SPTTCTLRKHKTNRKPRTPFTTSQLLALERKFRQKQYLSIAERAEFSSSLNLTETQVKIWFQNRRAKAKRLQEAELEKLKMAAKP
The target of experiment [28] is MSX2 (Homo sapiens, UniProt P35548 130-214, F161Y).
MSX2 (Homo sapiens, UniProt P35548 130-214, F161Y), sequence (P35548 130-214 F161Y): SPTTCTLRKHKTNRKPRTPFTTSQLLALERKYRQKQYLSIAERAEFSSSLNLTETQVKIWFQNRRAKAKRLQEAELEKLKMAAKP
The target in experiment [29] is HOXA2 (Homo sapiens, UniProt O43364 129-215, Y150S).
HOXA2 (Homo sapiens, UniProt O43364 129-215, Y150S), sequence (O43364 129-215 Y150S): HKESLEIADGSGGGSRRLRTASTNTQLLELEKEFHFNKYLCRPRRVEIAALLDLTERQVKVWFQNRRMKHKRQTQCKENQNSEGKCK
Experiment [30] has as its target PRRX1 (Homo sapiens, UniProt P54821 80-166).
Experiment [31] concerns the target HOXA2 (Homo sapiens, UniProt O43364 129-215).

Numbering of substitutions follows the chain as printed.

HOXA4 (Homo sapiens, UniProt Q00056 201-287), sequence (Q00056 201-287): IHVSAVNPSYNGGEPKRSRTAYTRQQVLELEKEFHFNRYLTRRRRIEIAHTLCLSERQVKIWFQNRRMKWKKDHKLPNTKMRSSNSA
HOXA4 (Homo sapiens, UniProt Q00056 201-287, R217L), sequence (Q00056 201-287 R217L): as the sequence (Q00056 201-287) above, with R17L counted along it
HOXA4 (Homo sapiens, UniProt Q00056 201-287, W262R), sequence (Q00056 201-287 W262R): as the sequence (Q00056 201-287) above, with W62R counted along it
HOXA4 (Homo sapiens, UniProt Q00056 201-287, W262F), sequence (Q00056 201-287 W262F): as the sequence (Q00056 201-287) above, with W62F counted along it
HOXC10 (Homo sapiens, UniProt Q9NYD6 254-340), sequence (Q9NYD6 254-340): as the sequence (Q9NYD6 254-340 K271E) above, with E18K counted along it
HOXC9 (Homo sapiens, UniProt P31274 178-260, R222W), sequence (P31274 178-260 R222W): as the sequence (P31274 178-260) above, with R45W counted along it
HOXC9 (Homo sapiens, UniProt P31274 178-260, K195R), sequence (P31274 178-260 K195R): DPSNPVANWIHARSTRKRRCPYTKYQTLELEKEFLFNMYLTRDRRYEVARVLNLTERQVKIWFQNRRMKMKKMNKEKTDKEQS
HOXA2 (Homo sapiens, UniProt O43364 129-215, R185K), sequence (O43364 129-215 R185K): as the sequence (O43364 129-215 Y150S) above, with S22Y, R57K counted along it
HOXA2 (Homo sapiens, UniProt O43364 129-215), sequence (O43364 129-215): as the sequence (O43364 129-215 Y150S) above, with S22Y counted along it
MSX2 (Homo sapiens, UniProt P35548 130-214, R199I), sequence (P35548 130-214 R199I): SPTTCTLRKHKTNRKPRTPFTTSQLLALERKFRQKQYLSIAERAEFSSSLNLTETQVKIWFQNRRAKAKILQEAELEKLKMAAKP
PRRX1 (Homo sapiens, UniProt P54821 80-166), sequence (P54821 80-166): as the sequence (P54821 80-166 F113S) above, with S34F counted along it
HOXB6 (Homo sapiens, UniProt P17509 132-218, K202E), sequence (P17509 132-218 K202E): as the sequence (P17509 132-218) above, with K71E counted along it
HOXA2 (Homo sapiens, UniProt O43364 129-215, R185T), sequence (O43364 129-215 R185T): as the sequence (O43364 129-215 Y150S) above, with S22Y, R57T counted along it
HOXC9 (Homo sapiens, UniProt P31274 178-260, R193K), sequence (P31274 178-260 R193K): as the sequence (P31274 178-260) above, with R16K counted along it

As for GCCAAGCC, the binding signal in experiment [1] is 9.84 upbm affinity estimate (log intensity, higher = more binding, comparable within an allelic series); in [2], 10.1 upbm affinity estimate (log intensity, higher = more binding, comparable within an allelic series); in experiment [3], 9.8 upbm affinity estimate (log intensity, higher = more binding, comparable within an allelic series); in [4] it was 9.92 upbm affinity estimate (log intensity, higher = more binding, comparable within an allelic series); in [5], 10 upbm affinity estimate (log intensity, higher = more binding, comparable within an allelic series); in [6], 9.89 upbm affinity estimate (log intensity, higher = more binding, comparable within an allelic series).
Regarding GCCGGCCC, the binding signal was 9.58 upbm affinity estimate (log intensity, higher = more binding, comparable within an allelic series) in experiment [1]; 8.94 upbm affinity estimate (log intensity, higher = more binding, comparable within an allelic series) in experiment [7]; 9.63 upbm affinity estimate (log intensity, higher = more binding, comparable within an allelic series) in experiment [3]; 9.25 upbm affinity estimate (log intensity, higher = more binding, comparable within an allelic series) in [8]; 9.78 upbm affinity estimate (log intensity, higher = more binding, comparable within an allelic series) in experiment [4]; 9.24 upbm affinity estimate (log intensity, higher = more binding, comparable within an allelic series) in experiment [9]. Further, the binding signal in [6] is 9.8 upbm affinity estimate (log intensity, higher = more binding, comparable within an allelic series); in [10], 8.94 upbm affinity estimate (log intensity, higher = more binding, comparable within an allelic series).
On to GCCTCCCA, for which the binding signal in experiment [1] is 9.78 upbm affinity estimate (log intensity, higher = more binding, comparable within an allelic series); in [11], 9.58 upbm affinity estimate (log intensity, higher = more binding, comparable within an allelic series); in experiment [12], 8.34 upbm affinity estimate (log intensity, higher = more binding, comparable within an allelic series); in [13], 8.34 upbm affinity estimate (log intensity, higher = more binding, comparable within an allelic series); in experiment [3] it was 9.83 upbm affinity estimate (log intensity, higher = more binding, comparable within an allelic series); in [14], 9.69 upbm affinity estimate (log intensity, higher = more binding, comparable within an allelic series). Besides, the binding signal is 9.59 upbm affinity estimate (log intensity, higher = more binding, comparable within an allelic series) in experiment [15]; 9.75 upbm affinity estimate (log intensity, higher = more binding, comparable within an allelic series) in [4]; 9.65 upbm affinity estimate (log intensity, higher = more binding, comparable within an allelic series) in experiment [16]; 9.77 upbm affinity estimate (log intensity, higher = more binding, comparable within an allelic series) in experiment [6].
As for CCCTGGTC, the binding signal in experiment [1] is 9.79 upbm affinity estimate (log intensity, higher = more binding, comparable within an allelic series); in experiment [17], 9.07 upbm affinity estimate (log intensity, higher = more binding, comparable within an allelic series); in experiment [18], 9.08 upbm affinity estimate (log intensity, higher = more binding, comparable within an allelic series); in experiment [3], 9.68 upbm affinity estimate (log intensity, higher = more binding, comparable within an allelic series); in experiment [19] it was 9.25 upbm affinity estimate (log intensity, higher = more binding, comparable within an allelic series); in experiment [20], 9.22 upbm affinity estimate (log intensity, higher = more binding, comparable within an allelic series). Further, the binding signal was 9.69 upbm affinity estimate (log intensity, higher = more binding, comparable within an allelic series) in experiment [4]; 9.15 upbm affinity estimate (log intensity, higher = more binding, comparable within an allelic series) in experiment [21]; 9.21 upbm affinity estimate (log intensity, higher = more binding, comparable within an allelic series) in [22]; 9.7 upbm affinity estimate (log intensity, higher = more binding, comparable within an allelic series) in [6].
Take CCCCCCAG: the binding signal was 9.46 upbm affinity estimate (log intensity, higher = more binding, comparable within an allelic series) in [1]; 9 upbm affinity estimate (log intensity, higher = more binding, comparable within an allelic series) in experiment [23]; 6.72 upbm affinity estimate (log intensity, higher = more binding, comparable within an allelic series) in experiment [24]; 9.39 upbm affinity estimate (log intensity, higher = more binding, comparable within an allelic series) in [3]; 9.41 upbm affinity estimate (log intensity, higher = more binding, comparable within an allelic series) in [25]; 9.81 upbm affinity estimate (log intensity, higher = more binding, comparable within an allelic series) in experiment [26]. The binding signal in experiment [4] was 9.42 upbm affinity estimate (log intensity, higher = more binding, comparable within an allelic series); in experiment [27], 9.49 upbm affinity estimate (log intensity, higher = more binding, comparable within an allelic series); in experiment [28] it was 9.5 upbm affinity estimate (log intensity, higher = more binding, comparable within an allelic series); in [29], 10.1 upbm affinity estimate (log intensity, higher = more binding, comparable within an allelic series); in experiment [6], 9.4 upbm affinity estimate (log intensity, higher = more binding, comparable within an allelic series); in [30], 9.37 upbm affinity estimate (log intensity, higher = more binding, comparable within an allelic series). For the same sequence, the binding signal in [31] is 6.91 upbm affinity estimate (log intensity, higher = more binding, comparable within an allelic series).
